The results in this text go back to PubChem BioAssay (NCATS).

Results filed as inconclusive are left out. Some of the results follow. The source made the active and inactive calls. Calls come from the whole dose curve; as a rule, active = well fitted curve in the direction sought with a large enough effect; inconclusive = small, poorly fitted or top-dose-only effect, or another doubt; inactive = no such curve, though single readings can be large; an effect the other way counts as inactive or inconclusive.

The target in assay [1] is Cytochrome P450 1A2 (Homo sapiens) (UniProt P05177). The experiment in a line: qHTS for inhibitors of CYPIA2 against the NCATS DSHEA and TCM libraries (AID 1919976). Note: potency is the fitted concentration of half-maximal effect. The procedure, abridged:
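Reaction started with 1x NADPH regeneration solution and run 30-45 min, room temperature, protected from light, after compounds sat 15 min with CYP1A2 and pro-luciferin substrate. P450-Glo detection gave luminescence; furafylline served as control.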
Background: qHTS replaces the single test concentration by a dilution series.

Assay [2] has as its target Nuclear receptor subfamily 1 group I member 3 (Homo sapiens) (UniProt Q14994). The experiment in a line: Primary qHTS for agonist of constitutive androstane receptor (CAR) against the NCATS DSHEA and TCM libraries (AID 1794839).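 Note: HepG2 cells expressing human CAR with a CYP2B6 reporter plus PK11195 antagonist.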 The conditions noted are these: Potency: CAR antagonist co-added at 0.75 µM unless noted. The procedure, abridged:
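Luminescence from ONE-Glo luciferase was the agonist read-out in HepG2-CYP2B6-hCAR cells exposed 24 h to test substances. Wells also held the CAR antagonist PK11195 at 0.75 µM final. Viability was by CellTiter-Fluor fluorescence.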

Assay [3] deals with Cytochrome P450 3A4 (Homo sapiens) (UniProt P08684). The experiment in a line: qHTS for inhibitors of CYP3A4 against the NCATS DSHEA and TCM libraries (AID 1919971).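 Note: inhibition lowers luminescence from luciferin made by CYP3A4.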 The procedure, abridged: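 Each CYP isoform and its pro-luciferin substrate, at isoform-specific final concentrations, were preincubated 15 min at RT with substances. NADPH regeneration solution (1x) started a 30-45 min reaction, and P450-Glo luminescence was read.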

The nature of assay [4]: Counterscreen for APE1 Inhibitors: Fluorescent Dye Displacement Assay (AID 2564).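 Note: loss of thiazole orange fluorescence as the dye is displaced from duplex DNA.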 The text has this:
In order to distinguish true inhibitors of DNA-processing enzymes from promiscuous DNA-binding compounds among screening assay hits, we developed a homogeneous and miniaturized assay based on fluorescent dye displacement test as originally described by Tse and Boger (Accounts of Chemical Research (2004) 37: 61-69). The assay is based on the strong enhancement of fluorescence when Thiazole Orange (ThO) binds to double-stranded DNA: conversely, in the presence of a DNA-binding compound, Thiazole Orange is displaced from the DNA and its fluorescence is reduced.
Buffer. 50 mM Tris-HCl (pH7.5) containing 50mM NaCl, 2 mM MgCl2, and 0.01% Tween-20.
Buffer containing 250 nM ThO in columns 3 and 4 as negative control (no dsDNA).
Reaction mixture: 250 nM ThO and 50 nM dsDNA at final concentration dispensed throughout the plate: in columns 1, 2, 5-48. Column 1 is neutral (100% activity).
5''TAMRA- TC ACC FTC GTA CGA CTC
3'' AG TGG GAG CAT GCT GAG
where F denotes tetrahydrofuran. […]
Four uL of reaction mixtures were dispensed to 1536-well Greiner black solid bottom plates. Compounds (23 nL) were transferred […] in order to measure the endpoint fluorescence using 480 nm excitation and 540 nm emission fluorescence protocol.
For orientation: Counterscreens check selectivity or assay interference.

Assay [5] addresses Endonuclease 4 (Escherichia coli (strain K12)) (UniProt P0A6C1). The experiment in a line: Counterscreen for APE1 Inhibitors: qHTS Assay for Inhibitors of Endonuclease IV (AID 2565). An excerpt:
Assay Provider: David M. Wilson, III, National Institute on Aging, NIH
Screening Center PI: Austin, C.P.
Screening Center: NIH Chemical Genomics Center [NCGC]
Escherichia coli endonuclease IV (Endo IV) is the key member of the AP endonuclease superfamily that catalyzes the cleavage of damaged DNA backbone immediately 5' of an AP site. E. coli EndoIV has the same functional activities as human APE1 but has no sequence or structural homology to the human protein. Herein, we utilize E. coli EndoIV to counter screen compound libraries as part of a high-throughput campaign for APE1 inhibitor identification. […]
Inhibition of APE1 activity was screened by utilizing double-stranded short substrate containing tetrahydrofuran (THF) abasic site labeled with rhodamine-type fluorophore (TAMRA) at the 5'-end and with non-fluorescent Black Hole Quencher-2 (BHQ-2) at the opposing 3'-end. An increase in the fluorescence intensity due to incision of the abasic site by APE1 was used to measure the enzyme activity. […]
Three uL of enzyme were dispensed to 1536-well Greiner black solid bottom plates. […] The plates were immediately transferred into ViewLux High-throughput CCD imager (Perkin-Elmer) in order to measure the reaction progress in kinetic mode (three reads every 60 seconds) using 525 nm excitation and 598 nm emission fluorescence protocol. […]

Assay [6] addresses DNA repair nuclease/redox regulator APEX1 (Homo sapiens) (UniProt P27695). The experiment in a line: Confirmation qHTS Assay for Inhibitors of the Human Apurinic/apyrimidinic Endonuclease 1 (APE1) (AID 2572).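 Note: fluorescence gain from purified APE1 cutting a TAMRA/BHQ-2 THF abasic duplex; nearly all actives have a fitted effect of over 30% in size.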 The procedure, abridged: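 Double-stranded THF abasic-site substrate (50 nM final), 5'-TAMRA/3'-BHQ-2; APE1 incision raises fluorescence. Enzyme preincubated with compound 15 min at room temperature before substrate; kinetic read Ex 525/Em 598 nm, signal difference between third and first reads.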

The target is the same in assay [7]. The experiment in a line: qHTS FP-Based Assay for Inhibitors of the Human Apurinic/apyrimidinic Endonuclease 1 (APE1) (AID 2573). The text has this: The apurinic/apyrimidinic endonuclease APE1 is the primary mammalian enzyme responsible for the removal of abasic (or AP) sites in DNA and functions centrally in the base excision DNA repair (BER) pathway. […] Thus, targeting APE1 could improve the efficacy of current treatment paradigms by promoting selective sensitization or protection of diseased and normal cells, respectively.
In order to gain insight into the mode of action of confirmed APE1 inhibitors, we implemented a miniaturized fluorescence polarization assay designed to report on compounds which competitively displace ds-DNA substrate. The fluorescence polarization assay has been implemented in 384- and 1536-well format for binding of TAMRA-labeled double-stranded DNA probe not containing a quencher. The binding of protein to DNA is inhibited by ATA, a general inhibitor of APE1 activity.
See also related primary fluorogenic assay (AID 2517). […]
Three uL of enzyme were dispensed to 1536-well Greiner black solid bottom plates. […] The plates were immediately transferred into ViewLux High-throughput CCD imager (Perkin-Elmer) in order to measure the reaction progress in kinetic mode (three reads every 60 seconds) using 525 nm excitation and 598 nm emission fluorescence protocol. The fluorescence intensity difference between the third and the first time points was used to compute reaction progress.

Chain of DNA repair nuclease/redox regulator APEX1 (Homo sapiens) (P27695 whole entry, looked up): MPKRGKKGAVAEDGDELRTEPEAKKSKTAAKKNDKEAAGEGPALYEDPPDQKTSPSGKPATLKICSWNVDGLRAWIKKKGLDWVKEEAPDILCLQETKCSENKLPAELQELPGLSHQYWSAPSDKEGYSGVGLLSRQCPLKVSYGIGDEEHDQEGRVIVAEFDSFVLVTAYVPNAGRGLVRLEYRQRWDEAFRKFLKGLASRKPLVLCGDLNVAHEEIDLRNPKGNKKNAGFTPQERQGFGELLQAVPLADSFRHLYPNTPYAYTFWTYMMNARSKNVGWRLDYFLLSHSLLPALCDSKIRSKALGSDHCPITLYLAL
Chain of Cytochrome P450 3A4 (Homo sapiens) (P08684 whole entry, looked up, canonical isoform): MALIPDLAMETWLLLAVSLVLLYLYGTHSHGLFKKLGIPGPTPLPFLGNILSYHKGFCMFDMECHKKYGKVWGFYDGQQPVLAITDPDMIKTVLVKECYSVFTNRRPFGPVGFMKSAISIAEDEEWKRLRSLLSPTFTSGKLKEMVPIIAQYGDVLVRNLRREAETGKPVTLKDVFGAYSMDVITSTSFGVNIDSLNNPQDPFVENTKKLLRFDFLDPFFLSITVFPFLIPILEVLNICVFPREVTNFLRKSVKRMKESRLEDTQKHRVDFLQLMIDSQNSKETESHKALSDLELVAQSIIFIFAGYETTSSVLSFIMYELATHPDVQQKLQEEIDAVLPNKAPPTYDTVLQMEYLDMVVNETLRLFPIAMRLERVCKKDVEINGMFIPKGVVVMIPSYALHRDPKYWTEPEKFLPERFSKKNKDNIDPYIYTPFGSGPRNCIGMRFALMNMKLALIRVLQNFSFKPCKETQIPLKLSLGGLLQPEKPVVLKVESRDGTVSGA
Chain of Nuclear receptor subfamily 1 group I member 3 (Homo sapiens) (Q14994 whole entry, looked up): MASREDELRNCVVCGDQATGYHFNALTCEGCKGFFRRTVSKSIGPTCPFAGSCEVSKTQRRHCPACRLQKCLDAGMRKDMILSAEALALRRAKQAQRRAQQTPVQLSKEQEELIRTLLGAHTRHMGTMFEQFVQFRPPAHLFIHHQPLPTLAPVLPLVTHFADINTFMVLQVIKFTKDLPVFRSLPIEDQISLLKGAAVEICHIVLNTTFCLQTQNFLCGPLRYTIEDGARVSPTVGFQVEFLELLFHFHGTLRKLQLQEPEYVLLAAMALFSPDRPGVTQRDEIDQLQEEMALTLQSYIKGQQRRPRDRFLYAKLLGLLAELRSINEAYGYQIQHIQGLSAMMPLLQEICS
Chain of Cytochrome P450 1A2 (Homo sapiens) (P05177 whole entry, looked up): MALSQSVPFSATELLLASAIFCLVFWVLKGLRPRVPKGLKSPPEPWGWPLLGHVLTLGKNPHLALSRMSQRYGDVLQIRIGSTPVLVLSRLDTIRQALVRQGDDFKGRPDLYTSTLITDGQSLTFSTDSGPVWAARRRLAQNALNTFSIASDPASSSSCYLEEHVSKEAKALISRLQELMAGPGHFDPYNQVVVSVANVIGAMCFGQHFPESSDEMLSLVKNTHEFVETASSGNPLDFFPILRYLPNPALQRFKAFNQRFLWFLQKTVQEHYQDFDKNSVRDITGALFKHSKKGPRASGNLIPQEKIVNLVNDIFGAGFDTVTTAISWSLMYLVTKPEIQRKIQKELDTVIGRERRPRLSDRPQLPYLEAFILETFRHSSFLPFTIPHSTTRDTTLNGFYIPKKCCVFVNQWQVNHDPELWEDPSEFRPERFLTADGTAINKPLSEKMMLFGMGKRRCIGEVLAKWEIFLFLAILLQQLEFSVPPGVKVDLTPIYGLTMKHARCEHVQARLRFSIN

Consider `COc1cc2c(cc1O)CC1c3c(cc(O)c(OC)c3-2)CCN1C` (configuration not stated), for which, in assay [1], the Potency was 3.98 µM (active).
As for `COc1ccc2c(c1O)-c1c(OC)c(OC)cc3c1[C@H](C2)N(C)CC3`, the Potency entry in assay [2] and in assay [3] was “inactive” each time.
Regarding `CCNC[C@H](O)c1cccc(O)c1`, the compound was classed as inactive in assay [4], in assay [5], in assay [6] and in assay [7].
